Reference: the supplement of paper PMC10849652
Targets with a hit are over-represented here; the source holds about 7,900 in all. About 0.6% of all pairs of compound and target were hits. A number with no mark means an inactive call.

Assays:
Assay in all cases: log2 fold change, soluble protein after heating vs DMSO (PISA); higher = thermal stabilisation; K562 cells, 10 uM, 30 min; active = over 0.2 and 3.5 SD of the protein, either way, in both replicates (recomputed)
[1] = compound: Cc1ccc(NC(=O)c2ccc(CN3CC[C@H](N(C)C)C3)c(C(F)(F)F)c2)cc1Nc1nccc(-c2cncnc2)n1 [bafetinib]
Outline: (§1)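 K562 cells (2×10^6 cells/mL) were treated with 10 μM compound for 30 min, and aliquots were heated for 3 min over 48°C-58°C. Pooled aliquots were extracted in PBS with 0.5% NP-40 at 4°C, and the supernatant after 21,000xg for 90 min was measured by TMTpro 16plex LC-MS/MS with channel sums equalised. Reported thermal stability, relative to control samples and from duplicates, is a log2 fold change.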

[2] = compound: Cc1cccc(CC(=O)N2CCc3c2ccc(-c2cn(C)c4ncnc(N)c24)c3F)n1
Outline: as §1

[3] = compound: Cc1cn(-c2cc(NC(=O)c3ccc(C)c(Nc4nccc(-c5cccnc5)n4)c3)cc(C(F)(F)F)c2)cn1 [nilotinib]
Outline: as §1

[4] = compound: Cc1nc(Nc2n[nH]c3c2CN(C(=O)N[C@H](CN(C)C)c2ccccc2)C3(C)C)c2sccc2n1
Outline: as §1

[5] = compound: Cc1nc(Nc2ncc(C(=O)Nc3c(C)cccc3Cl)s2)cc(N2CCN(CCO)CC2)n1 [dasatinib]
Outline: as §1

[6] = compound: Cc1ncc(-c2ccnc(Nc3ccc(S(C)(=O)=O)cc3)n2)n1C(C)C
Outline: as §1

[7] = compound: Cn1cc(-c2ccc3c(c2)CCN3C(=O)Cc2cccc(C(F)(F)F)c2)c2c(N)ncnc21
Outline: as §1

[8] = compound: Cn1cc(-c2ccc3nnc(C(F)(F)c4ccc5ncccc5c4)n3n2)cn1
Outline: as §1

[9] = compound: Cn1cncc1[C@@](N)(c1ccc(Cl)cc1)c1ccc2c(c1)c(-c1cccc(Cl)c1)cc(=O)n2C [tipifarnib]
Outline: as §1

[10] = compound: FC(F)(F)c1ccc(/C=C/c2nc(COc3ccc(CCCCn4ccnn4)cc3)co2)cc1 [mubritinib]
Outline: as §1

Sequence of UniProt P35670 (P35670 whole entry, looked up): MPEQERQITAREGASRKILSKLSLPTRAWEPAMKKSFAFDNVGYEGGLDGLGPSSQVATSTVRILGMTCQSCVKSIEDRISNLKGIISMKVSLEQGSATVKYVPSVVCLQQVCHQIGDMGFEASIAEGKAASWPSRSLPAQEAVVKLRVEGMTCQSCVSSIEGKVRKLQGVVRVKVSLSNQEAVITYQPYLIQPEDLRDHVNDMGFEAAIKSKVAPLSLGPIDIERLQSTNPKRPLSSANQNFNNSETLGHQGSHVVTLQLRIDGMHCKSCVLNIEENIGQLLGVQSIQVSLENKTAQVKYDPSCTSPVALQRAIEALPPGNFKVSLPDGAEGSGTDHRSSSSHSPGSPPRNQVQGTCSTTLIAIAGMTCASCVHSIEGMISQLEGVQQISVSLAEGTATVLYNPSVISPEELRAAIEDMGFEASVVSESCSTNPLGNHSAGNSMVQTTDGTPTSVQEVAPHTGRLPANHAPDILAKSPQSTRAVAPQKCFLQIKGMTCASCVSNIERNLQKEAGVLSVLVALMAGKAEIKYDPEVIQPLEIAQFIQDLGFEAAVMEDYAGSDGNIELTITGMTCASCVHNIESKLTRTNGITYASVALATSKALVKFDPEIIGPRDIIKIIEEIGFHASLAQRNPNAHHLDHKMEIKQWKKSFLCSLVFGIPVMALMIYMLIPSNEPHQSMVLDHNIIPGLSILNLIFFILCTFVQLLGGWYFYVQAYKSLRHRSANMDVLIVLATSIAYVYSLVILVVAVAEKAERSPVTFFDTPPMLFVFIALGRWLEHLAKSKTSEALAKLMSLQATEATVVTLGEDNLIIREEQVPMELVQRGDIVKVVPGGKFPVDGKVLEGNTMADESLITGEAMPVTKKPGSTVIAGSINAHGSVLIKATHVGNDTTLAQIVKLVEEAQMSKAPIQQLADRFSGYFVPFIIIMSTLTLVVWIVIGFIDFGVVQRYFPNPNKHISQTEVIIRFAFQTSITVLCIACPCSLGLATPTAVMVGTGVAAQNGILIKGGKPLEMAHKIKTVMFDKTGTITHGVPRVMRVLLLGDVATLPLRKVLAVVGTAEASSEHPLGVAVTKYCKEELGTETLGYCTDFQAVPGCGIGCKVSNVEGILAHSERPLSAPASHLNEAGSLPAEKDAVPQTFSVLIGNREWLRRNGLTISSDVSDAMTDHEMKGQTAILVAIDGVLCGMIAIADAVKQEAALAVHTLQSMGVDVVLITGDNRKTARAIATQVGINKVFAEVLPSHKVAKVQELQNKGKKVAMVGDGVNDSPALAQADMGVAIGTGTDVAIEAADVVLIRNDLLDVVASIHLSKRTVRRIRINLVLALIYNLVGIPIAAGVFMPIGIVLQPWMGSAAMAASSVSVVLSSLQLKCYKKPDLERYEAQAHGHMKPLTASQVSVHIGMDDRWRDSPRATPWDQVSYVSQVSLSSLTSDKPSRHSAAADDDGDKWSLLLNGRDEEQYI
Sequence of UniProt Q9BTT0 (Q9BTT0 whole entry, looked up): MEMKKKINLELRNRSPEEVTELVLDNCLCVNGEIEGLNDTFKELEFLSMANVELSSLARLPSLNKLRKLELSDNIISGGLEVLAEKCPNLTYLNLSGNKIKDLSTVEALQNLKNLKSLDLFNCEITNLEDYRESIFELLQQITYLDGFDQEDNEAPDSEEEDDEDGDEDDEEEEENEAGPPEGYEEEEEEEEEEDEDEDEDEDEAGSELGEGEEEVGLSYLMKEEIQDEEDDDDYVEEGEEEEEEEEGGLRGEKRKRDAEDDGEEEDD
Sequence of UniProt Q562R1 (Q562R1 whole entry, looked up): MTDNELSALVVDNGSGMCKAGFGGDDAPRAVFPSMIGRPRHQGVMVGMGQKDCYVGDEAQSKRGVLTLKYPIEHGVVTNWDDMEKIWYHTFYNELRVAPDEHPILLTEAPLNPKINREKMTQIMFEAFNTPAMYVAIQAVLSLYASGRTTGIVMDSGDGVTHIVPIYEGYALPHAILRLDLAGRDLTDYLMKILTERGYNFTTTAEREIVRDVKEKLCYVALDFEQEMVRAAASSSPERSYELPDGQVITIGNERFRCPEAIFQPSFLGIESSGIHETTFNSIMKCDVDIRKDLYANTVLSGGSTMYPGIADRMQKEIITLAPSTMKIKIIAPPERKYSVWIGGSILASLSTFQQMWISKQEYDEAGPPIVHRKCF
Sequence of UniProt P54922 (P54922 whole entry, looked up): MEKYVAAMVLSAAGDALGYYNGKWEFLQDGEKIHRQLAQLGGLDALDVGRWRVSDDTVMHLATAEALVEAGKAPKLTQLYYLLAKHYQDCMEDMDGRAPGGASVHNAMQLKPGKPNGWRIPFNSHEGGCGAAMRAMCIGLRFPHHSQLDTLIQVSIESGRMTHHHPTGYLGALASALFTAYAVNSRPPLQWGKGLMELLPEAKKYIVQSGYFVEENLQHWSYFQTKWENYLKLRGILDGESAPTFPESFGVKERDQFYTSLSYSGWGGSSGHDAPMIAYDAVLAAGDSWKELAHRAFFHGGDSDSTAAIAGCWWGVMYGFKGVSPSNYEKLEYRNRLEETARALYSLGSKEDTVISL
Sequence of UniProt Q96F25 (Q96F25 whole entry, looked up): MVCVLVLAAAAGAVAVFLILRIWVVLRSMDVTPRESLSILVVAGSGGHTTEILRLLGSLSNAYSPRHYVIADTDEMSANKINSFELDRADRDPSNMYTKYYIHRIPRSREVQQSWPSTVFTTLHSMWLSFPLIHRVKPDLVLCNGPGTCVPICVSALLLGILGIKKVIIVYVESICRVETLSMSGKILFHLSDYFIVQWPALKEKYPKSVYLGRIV
Sequence of UniProt Q86WA6 (Q86WA6 whole entry, looked up): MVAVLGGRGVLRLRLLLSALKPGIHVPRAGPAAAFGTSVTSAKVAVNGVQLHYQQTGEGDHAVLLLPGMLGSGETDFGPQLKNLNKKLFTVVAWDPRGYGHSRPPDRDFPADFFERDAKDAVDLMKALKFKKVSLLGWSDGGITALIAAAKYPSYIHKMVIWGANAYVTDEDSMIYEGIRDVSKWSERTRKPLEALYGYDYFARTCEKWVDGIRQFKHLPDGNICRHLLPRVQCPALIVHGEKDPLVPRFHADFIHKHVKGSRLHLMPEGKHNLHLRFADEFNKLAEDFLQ
Sequence of UniProt Q9NUQ2 (Q9NUQ2 whole entry, looked up): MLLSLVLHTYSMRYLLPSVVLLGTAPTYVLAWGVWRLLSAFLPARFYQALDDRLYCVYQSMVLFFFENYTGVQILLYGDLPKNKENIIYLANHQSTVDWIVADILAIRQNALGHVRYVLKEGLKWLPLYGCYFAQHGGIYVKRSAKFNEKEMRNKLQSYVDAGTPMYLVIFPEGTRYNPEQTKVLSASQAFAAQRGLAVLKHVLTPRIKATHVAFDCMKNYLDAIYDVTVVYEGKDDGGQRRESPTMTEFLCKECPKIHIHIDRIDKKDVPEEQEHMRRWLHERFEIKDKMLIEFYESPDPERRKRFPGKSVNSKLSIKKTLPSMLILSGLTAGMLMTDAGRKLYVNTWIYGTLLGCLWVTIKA
Sequence of UniProt P11310 (P11310 whole entry, looked up): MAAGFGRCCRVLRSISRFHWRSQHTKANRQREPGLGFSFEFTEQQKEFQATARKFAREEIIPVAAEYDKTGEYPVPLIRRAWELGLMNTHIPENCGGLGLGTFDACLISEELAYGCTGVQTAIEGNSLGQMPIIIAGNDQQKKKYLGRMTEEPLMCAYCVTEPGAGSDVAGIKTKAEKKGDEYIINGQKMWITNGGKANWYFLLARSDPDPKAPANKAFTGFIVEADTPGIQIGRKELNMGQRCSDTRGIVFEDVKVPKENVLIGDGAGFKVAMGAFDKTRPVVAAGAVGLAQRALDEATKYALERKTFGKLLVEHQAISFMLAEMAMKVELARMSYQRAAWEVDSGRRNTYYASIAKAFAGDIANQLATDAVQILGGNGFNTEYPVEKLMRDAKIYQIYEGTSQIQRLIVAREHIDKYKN
Sequence of UniProt Q9UKG1 (Q9UKG1 whole entry, looked up): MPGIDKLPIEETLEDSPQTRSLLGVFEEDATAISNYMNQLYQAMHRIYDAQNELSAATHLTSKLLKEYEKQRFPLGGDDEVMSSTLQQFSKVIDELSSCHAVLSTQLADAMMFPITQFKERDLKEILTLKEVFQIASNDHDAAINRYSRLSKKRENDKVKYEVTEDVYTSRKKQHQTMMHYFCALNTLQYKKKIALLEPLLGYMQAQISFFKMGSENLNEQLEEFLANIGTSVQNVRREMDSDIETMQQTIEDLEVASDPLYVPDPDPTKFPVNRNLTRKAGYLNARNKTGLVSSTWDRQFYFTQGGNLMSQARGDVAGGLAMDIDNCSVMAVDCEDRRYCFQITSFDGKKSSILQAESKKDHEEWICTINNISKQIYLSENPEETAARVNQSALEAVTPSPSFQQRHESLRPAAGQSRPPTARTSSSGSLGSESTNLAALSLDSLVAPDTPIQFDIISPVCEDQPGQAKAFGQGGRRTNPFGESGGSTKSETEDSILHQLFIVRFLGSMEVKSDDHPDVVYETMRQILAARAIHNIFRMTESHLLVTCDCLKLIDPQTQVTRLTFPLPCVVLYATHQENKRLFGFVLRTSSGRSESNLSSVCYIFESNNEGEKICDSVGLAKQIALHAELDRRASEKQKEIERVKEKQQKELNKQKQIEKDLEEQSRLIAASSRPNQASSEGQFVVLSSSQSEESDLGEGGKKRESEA
Sequence of UniProt P42330 (P42330 whole entry, looked up): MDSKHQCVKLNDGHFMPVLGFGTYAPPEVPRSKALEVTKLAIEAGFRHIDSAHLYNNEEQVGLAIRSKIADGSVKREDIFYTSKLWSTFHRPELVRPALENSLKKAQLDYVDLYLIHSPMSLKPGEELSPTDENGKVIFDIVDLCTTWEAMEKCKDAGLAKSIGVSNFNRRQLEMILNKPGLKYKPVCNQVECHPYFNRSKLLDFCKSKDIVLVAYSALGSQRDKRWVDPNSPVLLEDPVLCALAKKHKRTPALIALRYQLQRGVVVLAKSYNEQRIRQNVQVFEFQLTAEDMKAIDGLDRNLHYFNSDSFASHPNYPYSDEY
Sequence of UniProt P53680 (P53680 whole entry, looked up): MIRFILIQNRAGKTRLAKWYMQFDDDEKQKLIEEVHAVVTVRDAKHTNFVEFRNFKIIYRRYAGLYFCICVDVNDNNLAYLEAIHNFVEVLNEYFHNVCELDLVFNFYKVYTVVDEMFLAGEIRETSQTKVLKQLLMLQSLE

| Target | log2 fold change [1] | log2 fold change [2] | log2 fold change [3] | log2 fold change [4] | log2 fold change [5] | log2 fold change [6] | log2 fold change [7] | log2 fold change [8] | log2 fold change [9] | log2 fold change [10] |
| --- | --- | --- | --- | --- | --- | --- | --- | --- | --- | --- |
| ABHD16A (UniProt O95870) | 0.132 | -0.056 | 0.177 | 0.055 | 0.029 | -0.058 | 0.087 | -0.075 | -0.01 | 0.071 |
| AKR1C3 (UniProt P42330) | 0.018 | -0.03 | 0.025 | 0.004 | -0.038 | 0.078 | 0.068 | 0.557 (active) | 0.862 (active) | -0.147 |
| ATP7B (UniProt P35670) | -0.009 | -0.032 | 0.006 | -0.017 | -0.153 | 0.087 | 0.015 | 0.001 | 0.019 | -0.079 |
| ARFIP1 isoform 2 (UniProt P53367) | -0.281 | -0.195 | -0.147 | -0.049 | -0.316 | -0.013 |  |  | -0.024 | -0.004 |
| ADAMTS5 (UniProt Q9UNA0) | -0.103 | -0.066 | 0.022 | 0.052 | 0.033 | -0.079 | 0.088 | 0.063 |  | 0.154 |
| ACP1 (UniProt P24666) | 0.041 | 0.013 | 0.078 | -0.071 | -0.129 | -0.01 | 0.037 |  | 0.037 | 0.035 |
| ALG14 (UniProt Q96F25) | -0.092 | 0.461 (active) | 0.061 | 0.026 | 0.003 | -0.033 | 0.014 | 0.126 | -0.214 | 0.003 |
| AFDN isoform 5 (UniProt P55196) | -0.012 | 0.035 | -0.06 | -0.135 | -0.16 | -0.06 | 0.044 | -0.008 | -0.045 | 0.054 |
| ACADM isoform 2 (UniProt P11310) | -0.073 | 0.002 | -0.013 | 0.025 | -0.054 | -0.002 | 0.039 | 0.024 | 0.012 | 0.016 |
| BSCL2 isoform 4 (UniProt Q96G97) | -0.225 | -0.041 | 0.101 | 0.026 | -0.14 | 0.116 | 0.002 |  | 0.109 | 0.133 |
| AMD1 (UniProt P17707) | 0.091 | -0.141 | -0.089 | 0.001 |  | -0.037 |  | -0.071 | -0.022 | 0.056 |
| BAP1 (UniProt Q92560) | 0.252 | -0.071 | 0.007 | 0.053 | -0.031 | 0.006 | -0.086 | -0.064 | 0.076 | -0.201 |
| AP2S1 (UniProt P53680) | 0.023 | -0.01 | -0.019 | -0.009 | -0.011 | -0.082 | -0.057 | 0.004 | -0.04 | -0.001 |
| BPHL (UniProt Q86WA6) | -0.005 | 0.002 | -0.032 | -0.034 | -0.032 | -0.021 | 0.082 | 0.009 | 0.032 | -0.008 |
| ACSL6 isoform 1 (UniProt Q9UKU0) | 0.147 | 0.057 | -0.066 | -0.066 | 0.036 | -0.025 |  | 0.014 |  | 0.015 |
| ASB6 (UniProt Q9NWX5) | -0.039 | 0.014 | -0.066 | -0.279 |  | -0.07 |  | -0.034 | -0.02 | 0.037 |

| Target | log2 fold change [1] | log2 fold change [2] | log2 fold change [3] | log2 fold change [4] | log2 fold change [5] | log2 fold change [6] | log2 fold change [7] | log2 fold change [8] | log2 fold change [9] | log2 fold change [10] |
| --- | --- | --- | --- | --- | --- | --- | --- | --- | --- | --- |
| ATP23 (UniProt Q9Y6H3) | -0.1 | -0.015 | -0.092 | 0.067 | 0.041 | -0.011 | -0.097 | 0.023 | 0.081 | 0.033 |
| APPL1 (UniProt Q9UKG1) | -0.013 | -0.092 | -0.046 | 0.161 | -0.003 | 0.002 | 0.03 | -0.001 | -0.051 | -0.029 |
| ACTBL2 (UniProt Q562R1) | 0.113 | -0.124 | 0.579 | -0.067 | 0.398 | -0.051 |  | 0.336 | 0.488 | -0.267 |
| AHCYL1 (UniProt O43865) | -0.009 | -0.135 | 0.006 | 0.029 | 0.005 | 0.116 | 0.041 | 0.041 | -0.014 | -0.055 |
| ANP32E (UniProt Q9BTT0) | 0.04 | 0.146 | -0.061 | -0.123 | 0.053 | -0.104 | 0.013 | 0.027 | 0.001 | -0.047 |
| ALG5 (UniProt Q9Y673) | 0.021 | 0.067 | 0.009 | -0.123 | -0.045 | -0.121 | 0.088 | 0.059 | -0.079 | -0.055 |
| ATRN (UniProt O75882) | -0.006 | 0.004 | 0.027 | -0.055 | -0.047 | 0 | 0.097 |  | 0.048 | -0.027 |
| ASS1 (UniProt P00966) | -0.113 | -0.001 | -0.017 | 0.021 | 0.013 | -0.017 | 0.093 | 0.06 | 0.005 | 0.009 |
| AARS2 (UniProt Q5JTZ9) | -0.07 | 0.011 | -0.085 | -0.047 | -0.184 | -0.036 | 0.052 | 0.05 | -0.063 | -0.143 |
| ADPRH (UniProt P54922) | 0.082 | -0.29 | 0.141 | 0.026 |  | -0.161 |  | 0.038 | -0.005 | 0.015 |
| ABCA4 (UniProt P78363) | -0.025 | -0.149 | 0.106 | 0.095 |  | 0.045 | 0.016 | -0.071 |  | 0.154 |
| ATXN3 isoform 1 (UniProt P54252) | 0.03 | 0.021 | -0.038 | -0.11 |  | -0.021 | 0.001 | 0.033 | 0.026 | 0.018 |
| AGPAT5 (UniProt Q9NUQ2) | -0.133 | 0.021 | 0.008 | 0.04 | -0.058 | -0.035 | 0.09 | 0.045 | 0.02 | 0.014 |
| AZI2 (UniProt Q9H6S1) | -0.049 |  | 0.179 | 0.481 |  | 0.099 |  | 0.105 |  |  |
| AP2M1 (UniProt C9JTK4) | -0.174 |  | -0.02 | 0.212 | 0.029 | -0.161 | -0.17 |  |  | 0.08 |
| ACVR1 (UniProt Q04771) |  | -0.068 |  |  | 0.041 |  | 0.029 |  | -0.006 | -0.124 |
